Drawing on ChEMBL document CHEMBL1157539, “Thousands of chemical starting points for antimalarial lead identification” (Nature, 2010), this text covers Inhibition for 36 compounds.

The assay concerns HepG2. In words: GSK_TCMDC: Percent inhibition of human HepG2 cell line. Test compounds present at 10uM. It is filed as functional.
Broadly, the Inhibition is the share of the control response that was lost under treatment. Read a low Inhibition as a response near the control. Regarding `CC(C)c1ccc(CN2CCC(NC(=O)c3ccc(-c4cccc(F)c4)s3)CC2)cc1.O=C(O)C(F)(F)F`, the Inhibition is on record as 47%.

The compound `C[C@@H](CC1CCCCC1)OC(=O)N[C@H]1CCN(C#N)C1` yielded an Inhibition of 7%.

Compound `Cc1ccc2[nH]c(C)cc(=NN=Cc3ccccc3Cl)c2c1` gave an Inhibition of 6%.

Consider `COc1ccc(-c2ccc(NC(=O)c3ccc(Cl)cc3)cc2)cc1CN1CCN(C)CC1.O=C(O)C(F)(F)F`, for which the Inhibition is on record as 36%.

`O=C(NCC1CCC(CNCCCc2ccccc2)CC1)Nc1ccc(Cl)c(Cl)c1` (stereo unspecified) gave an Inhibition of 26%.

For `O=C(Nc1ccc2c(c1)CCN2C1CCN(Cc2ccc(C(F)(F)F)cc2F)C1)c1ccco1` (stereo unspecified), the Inhibition is listed as 9%.

For `O=C(Nc1ccc(Cn2nc(Cl)c(N3CCCNCC3)cc2=O)cc1)c1ccc(-c2ccccc2)cc1.O=C(O)C(F)(F)F`, the Inhibition is listed as 93%.

As to `CCS(=O)(=O)c1ccc(OC)c(Nc2nccc(-c3c(-c4cccc(NC(=O)c5c(F)cccc5F)c4)nn4ncccc34)n2)c1`, the Inhibition is 27%.

For `COc1ccc(Cl)cc1NC(=O)C(C)Nc1ccc(-c2ccccc2)cc1` (stereo unspecified), the Inhibition was 0%.

Compound `CN1CCN(CC2(Nc3nccc(NCCc4cn(C)c5ccccc45)n3)CCCCC2)CC1` showed an Inhibition of 67%.

Consider `Cc1cc2c(cc1C(F)(F)F)N(C(=O)Nc1cc(OCCN(C(C)C)C(C)C)cc(C(F)(F)F)c1)CC2.Cl`, for which the Inhibition is recorded as 42%.

In turn, `CC(C)(C)NCc1cc(Nc2ccnc3cc(Cl)ccc23)ccc1F` returned an Inhibition of 21%.

`Cc1ccc(-c2nc3cc(NC(=O)c4ccc([N+](=O)[O-])o4)ccc3o2)cc1Cl`: the Inhibition was found to be 24%.

As to `Cc1cccc2nc(-c3cccc(-c4ccc(NC(=O)CN5CCOCC5)cc4)c3)[nH]c12`, the Inhibition is on record as 59%.

Take `CC(=O)c1ccc2c(c1)C(NC(=O)c1cccc(Cl)c1Cl)C(CO)C(C)(C)O2` (stereo unspecified): the Inhibition turned out to be 5%.

Compound `Br.CC1(C)NC(N)=NC(=N)N1OCCc1cccc2ccccc12` came in with an Inhibition of 57%.

On to `COc1ccccc1CNC(=O)CCn1c(=O)[nH]c2ccsc2c1=O`, for which the Inhibition is listed as 0%.

`O=C(Nc1cccnc1)c1cc(-c2cccnc2)nc2ccc(Br)cc12` registered an Inhibition of 9%.

The compound `COc1ccc(Nc2ncc3c(-c4cccc(NC(=O)Cc5cccc(O)c5)c4)c[nH]c3n2)cc1OC` displayed an Inhibition of 44%.

`COc1ccc(CNCCc2cccs2)cc1-c1ccc(S(=O)(=O)NCCN2CCCC2)s1.O=C(O)C(F)(F)F` yielded an Inhibition of 41%.

For `Cc1cccc(CNc2nc(C)cc(N[C@@H](CC(C)C)C(=O)NCCOc3ccccc3)n2)c1.O=C(O)C(F)(F)F`, the Inhibition turned out to be 15%.

Consider `Cc1ccc2[nH]c(-c3ccccc3)cc(=NN=Cc3cccnc3)c2c1`, for which the Inhibition is given as 12%.

`O=C(NC1CCCCC1)C1CCCN(C(=O)c2ccc(O)c(-c3ccc(Cl)c(Cl)c3)c2)C1` (stereo unspecified) came in with an Inhibition of 22%.

`O=C(O)C(F)(F)F.O=[N+]([O-])c1cccc(CNC2CCN(Cc3ccc(Cl)c(Cl)c3)CC2)c1` gave an Inhibition of 5%.

Compound `COc1cc2c(cc1C(F)(F)F)N(C(=O)Nc1cc(OC(F)(F)F)cc(-c3cccnc3)c1)CC2` displayed an Inhibition of 55%.

In turn, `Cc1cccc(-c2ccc(NC(=O)Nc3ccc4nccc(N5CCN(C)CC5)c4c3)cc2C)n1.Cl` registered an Inhibition of 4%.

Compound `Cc1cc(-c2ccc(NC(=O)N3CCc4cc(Br)c(N5CCN(C)CC5)cc43)cc2)cc(C)n1` had an Inhibition of 29%.

For the compound `CCOc1cc(C=NNc2nc(C)cc(-n3nc(C)cc3C)n2)ccc1O`, the Inhibition was determined as 46%.

Turning to `CC(C)c1cccc(C(NC(=O)[C@H]2Cc3ccccc3CN2C(=O)c2cccc(N3CCOCC3)c2)C2CCCC2)c1` (stereo partly specified), the Inhibition is 3%.

As to `Cc1cccc2nc(-c3cccc(-c4cccc(NC(=O)c5cn(C)c(=O)n5C)c4)c3)[nH]c12`, the Inhibition was found to be 5%.

In the case of `CN(C)CCOc1cc(NC(=O)Nc2ccc(Cl)cc2C(F)(F)F)ccc1I`, the Inhibition is 0%.

As for `CC(C)CNCc1cccc(-c2cccc(CN(CCCN3CCN(C)CC3)C(=O)/C=C/c3ccccc3)c2)c1.O=C(O)C(F)(F)F`, the Inhibition is on record as 44%.

With `O=C(O)C(F)(F)F.O=S(=O)(/C=C/c1ccccc1)N(Cc1ccc(-c2ccc(CNCCOc3ccccc3)cc2)cc1)CC1CCCCN1` (stereo unspecified), the Inhibition is 99%.

Consider `CCNc1cc(C)nc(Nc2ccc(NC(=O)c3ccco3)cc2)n1`, for which the Inhibition came to 24%.

As for `CC(C)(C)c1ccc(-c2cc(C(=O)N[C@@H](CO)C(=O)O)on2)cc1.CC(C)(C)c1ccc(-c2nocc2C(=O)N[C@@H](CO)C(=O)O)cc1`, the Inhibition was determined as 1%.

As to `COc1cccc(CNC(=O)c2cccc(-c3cccc(CN4CCC(N5CCCC5)CC4)c3)n2)c1.O=C(O)C(F)(F)F`, the Inhibition is on record as 22%.
